Measurements as given in PubChem BioAssay (NCATS).
Values joined by “and” are separate entries in the source; they are usually repeats but may differ in a detail not shown here. Equal values may be shown once. Inconclusive results are not listed. Active and inactive are the calls of the source. Unless noted, the call rests on the fitted dose curve; in most records, active means well fitted curve in the direction sought with a large enough effect; inconclusive means small, poorly fitted or top-dose-only effect, or another doubt; inactive means no such curve, though single readings can be large; an effect the other way counts as inactive or inconclusive.

How the values were obtained:
[1] = qHTS to identify inhibitors of the type 1 interferon - major histocompatibility complex class I in skeletal muscle: primary screen against the NCATS Mechanism Interrogation Plate v5.0 (MIPE) Libary (AID 1347411); further: nearly all actives have a fitted effect of over 65% in size; further: potency means the concentration at half of the fitted maximal effect;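 on activity change, negative = inhibition: plate controls were vehicle for no effect and reference inhibitor for full effect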
How it was run: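 Immortalized human C25cl48 myoblasts with HiBit knocked into endogenous HLA-B*08:01 were stimulated with 4.0 ng/ml IFN-beta and exposed to compounds (11-point 1:3 titration, top 46 uM final) for 24 hrs at 37 C; HiBiT lytic luminescence measured.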

[2] = Primary qHTS for inhibitors of nuclear receptor binding SET domain protein 2 (NSD2) in an isogenic RCH-ACV NSD2 p.E1099K mutant (9B) (AID 1645876); further: nearly all actives have a fitted effect of over 70% in size; further: potency means the concentration at half of the fitted maximal effect
[3] = Primary qHTS for inhibitors of nuclear receptor binding SET domain protein 2 (NSD2) in an RCH-ACV wild type WT cells (2C) (AID 1645877); further: nearly all actives have a fitted effect of over 70% in size; further: potency means the concentration at half of the fitted maximal effect
[4] = molecular target: Phospholipid hydroperoxide glutathione peroxidase GPX4 (Homo sapiens) (UniProt P36969); assay: Primary qHTS Assay for Inhibitors of Recombinant Selenoprotein Glutathione Peroxidase 4 (GPX4) (AID 1845192); settings: outcome: dose series up to 50 µM unless noted; further: nearly all actives have a fitted effect of over 65% in size; further: potency means the concentration at half of the fitted maximal effect; on activity change, negative = inhibition: on the % scale 0 is the no-effect control and ±100 the full control effect
How it was run: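 NADPH consumption, followed by fluorescence at 340/450 nm between 0 and 15 min, reports GPX4 activity via coupled glutathione reductase (100 nM). Enzyme 200 nM was pre-exposed to compound 30 min; 0.5 mM cumene hydroperoxide and 1 mM GSH served as substrates.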

[5] = qHTS drug screen for cell cycle checkpoint inhibitors in PARPi-resistant BRCA-mutant ovarian cancer cell lines. (AID 1963452; calls by dose curve; further: potency means the concentration at half of the fitted maximal effect); settings: PEO1/OlaR viability, CellTiter-Glo luminescence, 96 h; for Z-AUC: stronger effect = lower value
How it was run: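 PEO1, PEO4 and PEO1/OlaR ovarian cancer cells, 600 per well, exposed 96 h at 37C to a dilution series. Viability read by CellTiter-Glo luminescence, normalized to DMSO and empty wells; activity summarized as Z-AUC.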

[6] = qHTS assay to identify inhibitors of the type 1 interferon - major histocompatibility complex class I in skeletal muscle: Counter screen cell viability and HiBit confirmation (AID 1347412); settings: iHSKM muscle cells + IFN-b, HiBiT or CellTiter-Glo, 24 h; for activity change, negative = inhibition: at 45.9 µM (top of the series); further: potency means the concentration at half of the fitted maximal effect; on activity change, negative = inhibition: on the % scale 0 is the no-effect control and ±100 the full control effect; on all read-outs here: nearly all actives have a fitted effect of over 60% in size
How it was run: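 Luminescence read-out: Nano-Glo HiBiT lytic signal from C-terminally HiBiT-tagged HLA-B in CRISPR-edited human myoblasts, plus CellTiter Glo ATP as viability counter screen. IFN-beta 4.0 ng/ml; 24 hrs treatment at 37 C, 5% CO2.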

[7] = molecular target: Glutathione peroxidase 1 (Homo sapiens) (UniProt P07203); assay: Primary qHTS Assay for Inhibitors of Recombinant Selenoprotein Glutathione Peroxidase 1 (GPX1) (AID 1845191); further: nearly all actives have a fitted effect of over 65% in size; further: potency means the concentration at half of the fitted maximal effect
How it was run: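 10 nM GPX1 + cpd, 30 min RT; start w/ 1 mM GSH, 0.5 mM cumene hydroperoxide, 0.5 mM NADPH, 100 nM GR, 0.01% BSA; buffer 50 mM Tris-HCl pH 7.5, 2 mM EDTA, 150 mM NaCl; Fl 340/450, 0 & 15 min.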

[8] = molecular target: Calcium and integrin-binding protein 1 (Homo sapiens) (UniProt Q99828); assay: Primary qHTS for Identification of Calcium Integrin Binding Protein 1 (CIB1) Competitor (AID 1508620);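 further: GST tagged CIB1 binding a fluorescein labelled alphaIIb integrin peptide tracer; top concentration of the series differs between compounds; on the % scale 0 is the no-effect control and ±100 the full control effect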
How it was run: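 CIB1-GST (1 uM final) and compound incubated 15 min at room temperature before adding FITC-alphaIIb peptide tracer (100 nM final). Competition for binding read by fluorescence polarization (ex 480, em 540) after another 15 min at room temperature.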

[9] = measured here: PEO1 parental Z-AUC

Sequence of Glutathione peroxidase 1 (Homo sapiens) (P07203 whole entry, looked up): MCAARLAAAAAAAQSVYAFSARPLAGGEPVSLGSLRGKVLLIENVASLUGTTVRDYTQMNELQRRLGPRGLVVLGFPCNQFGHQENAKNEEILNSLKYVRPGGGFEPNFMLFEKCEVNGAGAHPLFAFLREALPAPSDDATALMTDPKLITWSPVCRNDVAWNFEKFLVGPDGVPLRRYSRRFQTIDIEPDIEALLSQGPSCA
Sequence of Phospholipid hydroperoxide glutathione peroxidase GPX4 (Homo sapiens) (P36969 whole entry, looked up): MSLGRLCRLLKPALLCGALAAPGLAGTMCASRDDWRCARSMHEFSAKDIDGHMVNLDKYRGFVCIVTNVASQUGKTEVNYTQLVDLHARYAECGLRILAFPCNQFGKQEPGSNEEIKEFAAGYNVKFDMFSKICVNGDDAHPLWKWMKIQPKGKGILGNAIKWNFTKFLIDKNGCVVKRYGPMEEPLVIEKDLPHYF
Sequence of Calcium and integrin-binding protein 1 (Homo sapiens) (Q99828 whole entry, looked up): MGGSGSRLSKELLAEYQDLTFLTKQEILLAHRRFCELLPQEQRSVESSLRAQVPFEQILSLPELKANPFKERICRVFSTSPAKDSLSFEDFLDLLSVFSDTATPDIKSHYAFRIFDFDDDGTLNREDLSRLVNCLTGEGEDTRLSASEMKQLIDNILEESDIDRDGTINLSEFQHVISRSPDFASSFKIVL

C=C1C(=O)O[C@H]2C[C@H](C)C(/C=C/C(C)=O)=CC[C@H]12
Potency [1]: 6.58 µM (active) | Potency [2]: 1.48 µM (active) | Potency [3]: 1.32 µM (active) | Potency [4]: inactive | Z-AUC [5]: 0.205 (inactive) | Z-AUC [5, 9]: -0.357 | Z-AUC ([5]; measured here: PEO4 Z-AUC): -0.273 | Potency ([6]; HiBiT): 3.13 µM (active) | activity change, negative = inhibition ([6]; Viability): 64.7% (inactive)

CCc1cnn2c(NCc3ccc[n+]([O-])c3)cc(N3CCCC[C@H]3CCO)nc12
Potency [1]: 0.0052 µM (active) | Potency [2]: 0.0372 µM (active) | Potency [3]: 0.0372 µM (active) | Potency [7]: inactive | Potency [4]: inactive | Potency [5]: 0.245 µM (active) | Z-AUC [5, 9]: -2.15 | Z-AUC ([5]; measured here: PEO4 Z-AUC): -1.73 | activity change, negative = inhibition ([6]; Viability): 5.42% (inactive)

CS[C@H]1SC[C@@H]2C(=O)N(C)[C@H](C(C)C)C(=O)OC[C@H](NC(=O)c3cnc4ccccc4n3)C(=O)N[C@H](C)C(=O)N(C)[C@H]1C(=O)N(C)[C@H](C(C)C)C(=O)OC[C@H](NC(=O)c1cnc3ccccc3n1)C(=O)N[C@H](C)C(=O)N2C
Potency [1]: 0.0104 µM (active) | Potency [2]: 0.0015 µM (active) | Potency [3]: 0.001 µM (active) | Potency [7]: inactive | Potency [4]: inactive | Potency [5]: 0.0087 µM (active) | Z-AUC [5, 9]: -3.58 | Z-AUC ([5]; measured here: PEO4 Z-AUC): -3.11 | Potency ([6]; HiBiT): 0.0125 µM (active) | activity change, negative = inhibition ([6]; Viability): 4.37% (inactive)

CC1=C2[N-][C@H]([C@H](CC(N)=O)[C@@]2(C)CCC(=O)NC[C@@H](C)OP(=O)([O-])O[C@H]2[C@@H](O)[C@@H](n3cnc4cc(C)c(C)cc43)O[C@@H]2CO)[C@]2(C)N=C(C(C)=C3N=C(C=C4N=C1[C@@H](CCC(N)=O)C4(C)C)[C@@H](CCC(N)=O)[C@]3(C)CC(N)=O)[C@@H](CCC(N)=O)[C@]2(C)CC(N)=O.O.[Co+2]
Potency [1]: 8.29 µM (active) | Potency [2]: inactive | Potency [7]: inactive | Potency [4]: inactive | Z-AUC [5]: -0.864 (inactive) | Z-AUC [5, 9]: 0.932 | Z-AUC ([5]; measured here: PEO4 Z-AUC): 0.294 | Potency ([6]; HiBiT): 14 µM (active) | activity change, negative = inhibition ([6]; Viability): -18.1% (inactive)

Cc1cc(C)c(CNC(=O)c2cc(-c3ccc(N4CCN(C)CC4)nc3)cc3c2c(C)cn3C(C)C)c(=O)[nH]1
Potency [1]: inactive | Potency [2]: 16.6 µM (active) and 18.6 µM (active) | Potency [7]: inactive | Potency [4]: 12.8 µM (active) | Z-AUC [5]: -1.15 (inactive) and -0.405 (inactive) | Z-AUC [5, 9]: -1.04 and 0.4 | Z-AUC ([5]; measured here: PEO4 Z-AUC): -1.52 and 0.0539 | activity change, negative = inhibition ([6]; HiBiT): 0.953% (inactive) | activity change, negative = inhibition ([6]; Viability): -10.1% (inactive)

CC(C)c1c(-c2ccccc2)nc2c(C#N)c[nH]n2c1=O
Potency [1]: 5.23 µM (active) | Potency [2]: inactive | Potency [3]: inactive | Potency [7]: inactive | Potency [4]: inactive | Z-AUC [5]: 1.36 (inactive) | Z-AUC [5, 9]: 0.594 | Z-AUC ([5]; measured here: PEO4 Z-AUC): 0.731 | Potency ([6]; HiBiT): 3.94 µM (active) | activity change, negative = inhibition ([6]; Viability): -0.422% (inactive)

CN1CCN(c2ccc3nc(-c4cc(C(C)(C)C)c(OCCCC(=O)NCCCN=[N+]=[N-])c(C(C)(C)C)c4)[nH]c3c2)CC1
Potency [1]: 13.1 µM (active) | Potency [2]: 7.42 µM (active) | Potency [7]: inactive | Z-AUC [5]: 0.842 (inactive) | Z-AUC [5, 9]: 0.24 | Z-AUC ([5]; measured here: PEO4 Z-AUC): 0.156 | Potency ([6]; Viability): 24.9 µM (active)

COc1cccc2c1C(=O)c1c(O)c3c(c(O)c1C2=O)C[C@@](O)(/C(CO)=N/NC(=O)CCCCCN1C(=O)C=CC1=O)C[C@@H]3O[C@H]1C[C@H](N)[C@H](O)[C@H](C)O1
Potency [1]: 3.3 µM (active) | Potency [2]: 0.209 µM (active) | Potency [3]: 0.132 µM (active) | Potency [7]: inactive | Potency [4]: inactive | Potency [5]: 1.1 µM (active) | Z-AUC [5, 9]: -1.6 | Z-AUC ([5]; measured here: PEO4 Z-AUC): -1.55 | Potency ([6]; HiBiT): 2.79 µM (active) | activity change, negative = inhibition ([6]; Viability): -0.403% (inactive)

C=CCNC1=C2CC(C)CC(OC)C(O)C(C)/C=C(\C)C(OC(N)=O)C(OC)/C=C/C=C(\C)C(=O)NC(=CC1=O)C2=O (centres undefined)
Potency [1]: 0.0587 µM (active) | Potency [2]: 1.32 µM (active) | Potency [3]: 1.32 µM (active) | Z-AUC [5]: -0.25 (inactive) | Z-AUC [5, 9]: -0.657 | Z-AUC ([5]; measured here: PEO4 Z-AUC): -0.0403 | Potency ([6]; HiBiT): 0.0497 µM (active)

Cc1c[nH]c2nc(Nc3ccc(N4CCN(C)CC4)c(F)c3)nc(-c3cccc(CC#N)c3)c12
Potency [1]: 2.34 µM (active) | Potency [2]: 0.525 µM (active) | Potency [3]: 0.332 µM (active) | Potency [7]: inactive | Potency [4]: inactive | Z-AUC [5]: -0.269 (inactive) | Z-AUC [5, 9]: -0.34 | Z-AUC ([5]; measured here: PEO4 Z-AUC): -0.115 | Potency ([6]; HiBiT): 1.76 µM (active)

CN(Cc1ccc(/C=C/C(=O)NO)cc1)CC12CC3CC(CC(C3)C1)C2
Potency [1]: 0.33 µM (active) | Potency [2]: 0.263 µM (active) | Potency [3]: 0.209 µM (active) | Potency [7]: inactive | Potency [4]: inactive | Z-AUC [5]: -0.476 (inactive) | Z-AUC [5, 9]: -0.953 | Z-AUC ([5]; measured here: PEO4 Z-AUC): -1.12 | Potency ([6]; HiBiT): 0.351 µM (active) | activity change, negative = inhibition ([6]; Viability): -18.3% (inactive)

COC1CCC(N2C(=O)CNc3ncc(-c4ccc(C(C)(C)O)nc4)nc32)CC1 (centres undefined)
Potency [1]: 13.1 µM (active) | Potency [2]: 3.72 µM (active) | Potency [4]: 3.21 µM (active) | Z-AUC [5]: 1.16 (inactive) | Z-AUC [5, 9]: 0.788 | Z-AUC ([5]; measured here: PEO4 Z-AUC): 0.864 | Potency ([6]; HiBiT): 11.1 µM (active) | activity change, negative = inhibition ([6]; Viability): -5.62% (inactive)

O=C(CCCc1ccc2cccnc2n1)NCc1cc(-c2ccc(F)c(C(F)(F)F)c2)no1
Potency [1]: inactive | Potency [8]: inactive | Potency [2]: inactive | Potency [3]: inactive | Potency [7]: inactive | Potency [4]: inactive | Z-AUC [5]: -0.51 (inactive) | Z-AUC [5, 9]: -0.432 | Z-AUC ([5]; measured here: PEO4 Z-AUC): -0.394

OC1CCC(Oc2cccc3cnc(Nc4ccc5nc[nH]c5c4)nc23)CC1 (centres undefined)
Potency [1]: 0.523 µM (active) | Potency [2]: 0.59 µM (active) | Potency [3]: 0.468 µM (active) | Potency [7]: inactive | Potency [4]: inactive | Z-AUC [5]: -1.25 (inactive) | Z-AUC [5, 9]: -1.54 | Z-AUC ([5]; measured here: PEO4 Z-AUC): -0.421 | Potency ([6]; HiBiT): 0.557 µM (active) | activity change, negative = inhibition ([6]; Viability): 9.5% (inactive)

C[C@@H]1CC(=O)Nc2cccc(-c3cnn(C(C)(C)C)c3)c2N1
Potency [1]: inactive | Potency [8]: inactive | Potency [2]: 6.61 µM (active) | Potency [3]: 5.9 µM (active) | Potency [7]: inactive | Potency [4]: inactive | Z-AUC [5]: -0.505 (inactive) | Z-AUC [5, 9]: -0.577 | Z-AUC ([5]; measured here: PEO4 Z-AUC): -0.924

CC(=O)c1cc2c(o1)C(=O)c1ccccc1C2=O
Potency [1]: 0.523 µM (active) | Potency [2]: 1.86 µM (active) | Potency [3]: 1.32 µM (active) | Potency [7]: 1.29 µM (active) | Potency [5]: 0.549 µM (active) | Z-AUC [5, 9]: -1.52 | Z-AUC ([5]; measured here: PEO4 Z-AUC): -1.88 | Potency ([6]; HiBiT): 0.249 µM (active) | Potency ([6]; Viability): 0.394 µM (active)
